Test results: PubChem BioAssay (NCATS)
Results filed as inconclusive are left out. Unmarked numbers belong to inactive results. Activity calls are given as the source filed them. Calls come from the whole dose curve; as a rule, active = well fitted activation curve with a large enough effect; inconclusive = small, poorly fitted or top-dose-only effect; inactive = no such curve, though single readings can be large or run the other way.

Molecular target: Cellular tumor antigen p53 (Homo sapiens) (UniProt P04637)
Experiment: Primary qHTS for small molecule compounds that upregulate eGFP-tagged delta133p53alpha (in N-terminal) cells. (AID 2060322); note: nearly all actives have a fitted effect of over 75% in size;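 for activation: series mostly up to about 56 µM; 0% = DMSO vehicle and 100% = reference activator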
Details: NCI-H358 eGFP-delta133p53alpha fluorescence, 24 h; activation: stronger effect = higher value
In short: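 NCI-H358 cells pre-induced 24 h with 10 ng/ml doxycycline to express N-terminal eGFP-delta133p53alpha, then dosed 24 h at 37C without doxycycline; fixed, Hoechst-stained, GFP intensity by laser scanning cytometry, normalized to DMSO (0%) and 57.5 uM 5-azacytidine (100%).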
Potency is the fitted concentration of half-maximal effect.

Chain of Cellular tumor antigen p53 (Homo sapiens) (P04637 whole entry, looked up): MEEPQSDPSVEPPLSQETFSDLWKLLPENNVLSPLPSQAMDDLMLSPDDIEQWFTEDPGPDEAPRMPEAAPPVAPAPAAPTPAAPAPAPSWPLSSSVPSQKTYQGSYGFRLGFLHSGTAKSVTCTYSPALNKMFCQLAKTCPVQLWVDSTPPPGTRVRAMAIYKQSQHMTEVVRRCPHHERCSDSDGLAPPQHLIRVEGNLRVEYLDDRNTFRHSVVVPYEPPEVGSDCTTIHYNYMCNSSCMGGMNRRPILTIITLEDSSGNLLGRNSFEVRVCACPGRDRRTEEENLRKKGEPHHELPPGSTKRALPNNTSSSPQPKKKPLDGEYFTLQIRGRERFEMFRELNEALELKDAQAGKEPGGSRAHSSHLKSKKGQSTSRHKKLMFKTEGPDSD

SMILES	activation [%]	Potency
O=C(CCl)Nc1ccc(S(=O)(=O)c2ccc(NC(=O)CCl)cc2)cc1	4.47	
CC(CC1c2ccccc2CCc2ccccc21)CN(C)C (stereo not given)	-10	
NC(=Nc1ccccc1)Nc1ccccc1	7.53	
O=C(O)Cc1csc(-c2ccc(Cl)cc2)n1	15.3	
O=C1c2ccccc2S(=O)(=O)N1CCCCN1CCN(c2ncccn2)CC1	13.4	
CN(C)CCN(Cc1ccc(Cl)cc1)c1ccccn1	1.96	
O=C1NC(=O)C(=Cc2ccc3nccnc3c2)S1	-3.42	
CCCCCCc1ccc(O)cc1O	3.35	
Cc1[nH]c(C=C2C(=O)Nc3ccc(S(=O)(=O)N(C)c4cccc(Cl)c4)cc32)c(C)c1C(=O)N1CCN(C)CC1		6.11 µM (active)
N=C(N)N	7.34	
O=C1c2c(O)cc(O)cc2O[C@H](c2cc(O)c(O)c(O)c2)[C@H]1O	-0.847	
CO[C@H]1C[C@@H]2CC[C@@H](C)[C@@](O)(O2)C(=O)C(=O)N2CCCC[C@@H]2C(=O)O[C@H]([C@H](C)C[C@@H]2CC[C@H](OCCO)[C@H](OC)C2)CC(=O)[C@H](C)C=C(C)[C@@H](O)[C@@H](OC)C(=O)[C@H](C)C[C@H](C)C=CC=CC=C1C	24.4	
OCc1c[nH]c2ccccc12		31.7 µM (active)
CCNC(=O)/C=C/c1cccc(Br)c1	-10.9	
Cc1ccsc1/C=C/C1=NCCCN1C	-2.51	
C/C(=N/NC(=O)c1ccncc1)C(=O)O	7.34	
NC(=O)NN=Cc1ccc([N+](=O)[O-])o1	13.5	
CC(=O)Nc1cccc(O)c1	-4.18	
CC(C)C[C@@H]1[C@H](c2ccccc2)OC(=O)N1CCCN1CCCCCC1	1.67	
FC(F)(F)C(F)(F)C(F)(F)C(F)(F)C(F)(F)C(F)(F)C(F)(F)C(F)(F)Br	-14.1	

SMILES	activation [%]	Potency
CC1=C(C(=O)O)N2C(=O)[C@@H](NC(=O)[C@H](N)c3ccc(O)cc3)[C@H]2SC1	0	
CCCCN(CCCC)C(C(N)=O)c1ccc(OC)cc1 (stereo not given)	20.9	
CN=C(NC#N)Nc1ccc(C2=NNC(=O)CC2C)cc1 (stereo not given)	6.69	
CCCOC(=O)c1ccccc1	-2.82	
O=C(c1ccccc1)c1ccccc1	16.4	
OC1(c2ccc(Cl)cc2)CCNCC1	-8.47	
COc1ccc(C(=O)c2ccccc2O)c(O)c1	10.9	
O=C(O)COc1nn(Cc2ccccc2)c2ccccc12	28.8	
N=C(N)c1ccc(OCCCOc2ccc(C(=N)N)cc2)cc1	-15.9	
CNC(=O)c1ccccc1Sc1ccc2c(C=Cc3ccccn3)n[nH]c2c1	-28.7	
O=C(O)C(Cc1cc(I)c(O)c(I)c1)c1ccccc1 (stereo not given)	-19.8	
Cc1oc(=O)oc1COC(=O)[C@@H]1N2C(=O)[C@@H](NC(=O)[C@H](N)c3ccccc3)[C@H]2SC1(C)C	-5.08	
CC(C)C(=O)OCc1cccc(OC(=O)[C@@H]2N3C(=O)[C@@H](NC(=O)Cc4ccccc4)[C@H]3SC2(C)C)c1	-5.86	
CC(C)(Oc1ccc(Cl)cc1)C(=O)OCCCOC(=O)C(C)(C)Oc1ccc(Cl)cc1	-6.69	
C=C1CCC2[C@](C)(CO)C(O)CC[C@]2(C)C1CC=C1C(=O)OCC1O (stereo not given in full)	-28.9	
CC(=O)N1CCN(c2ccc(OCc3nn(C)c(C)c3-c3cccc4c(CCCOc5cc(C)c(Cl)c(C)c5)c(C(=O)O)n(Cc5cccnc5)c34)cc2)CC1	-5.22	
CCC(=O)O[C@]1(C(=O)COC)[C@@H](C)C[C@H]2[C@@H]3CCC4=CC(=O)C=C[C@]4(C)C3(F)[C@@H](O)C[C@@]21C (stereo not given in full)	-4.18	
COc1ccc(S(=O)(=O)ON=C2C=C(C)C(=O)C(C)=C2)cc1		34.3 µM (active)
CCCCCCCCCCCCCCCCCCOCC(O)CO (stereo not given)	-16.4	
O=C1CC2(CCCC2)CC(=O)N1	-7.34	
